# Reference: PubChem BioAssay (EPA / NIEHS)
# Records with an inconclusive call do not appear. Active and inactive are the calls of the source. How the source made its calls: active means hit-call score of the fitted dose curve at least 0.9, where 1 is the maximum; inconclusive means response in the unintended direction; inactive means score below 0.9.
# Experiments:
# [1] = target: Estrogen receptor (Homo sapiens) (UniProt P03372); experiment: ATG_hERa_XSP1: Attagene TRANS-FACTORIAL Multi-Species (XSP1) HepG2 Assay for human Estrogen Receptor (ESR1) (AID 2283780)
# Sequence of Estrogen receptor (Homo sapiens) (P03372 whole entry, looked up, the tested form may be a part): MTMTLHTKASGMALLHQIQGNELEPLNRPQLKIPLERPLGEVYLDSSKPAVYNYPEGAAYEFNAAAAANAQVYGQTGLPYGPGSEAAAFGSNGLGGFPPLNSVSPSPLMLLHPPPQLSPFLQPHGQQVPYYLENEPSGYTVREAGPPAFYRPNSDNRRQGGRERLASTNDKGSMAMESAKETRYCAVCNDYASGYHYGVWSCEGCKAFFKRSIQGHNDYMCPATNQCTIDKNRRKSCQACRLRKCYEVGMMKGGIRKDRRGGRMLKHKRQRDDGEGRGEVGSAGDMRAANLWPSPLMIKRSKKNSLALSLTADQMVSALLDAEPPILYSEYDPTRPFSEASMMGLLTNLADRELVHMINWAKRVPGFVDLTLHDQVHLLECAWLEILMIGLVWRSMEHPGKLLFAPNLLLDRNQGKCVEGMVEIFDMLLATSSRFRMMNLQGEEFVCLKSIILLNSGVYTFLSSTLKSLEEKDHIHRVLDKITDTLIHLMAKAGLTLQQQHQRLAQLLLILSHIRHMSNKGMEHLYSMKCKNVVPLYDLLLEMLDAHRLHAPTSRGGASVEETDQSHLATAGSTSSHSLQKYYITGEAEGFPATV
# Procedure, shortened: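 HepG2 cells transiently transfected with GAL4-UAS reporter units and chimeric NR-Gal4 constructs; 24 h after dosing, reporter mRNA quantified by RT-PCR and capillary electrophoresis. Medium contained 3 nM 6-alpha-fluorotestosterone; activity fitted as gain-of-signal versus DMSO.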
# [2] = test system: turtle Estrogen Receptor (ESR1), gene 101933533; experiment: ATG_trERa_XSP1: Attagene TRANS-FACTORIAL Multi-Species (XSP1) HepG2 Assay for turtle Estrogen Receptor (ESR1) (AID 2283781)
# Procedure, shortened: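 HepG2 cells transiently transfected with GAL4-UAS reporter units and chimeric NR-Gal4 constructs, dosed for 24 h with 3 nM 6-alpha-fluorotestosterone present. Reporter mRNA was quantified by RT-PCR, fluorescent labelling and capillary electrophoresis, with gain of signal fitted relative to DMSO.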
# [3] = target: Estrogen receptor beta (Homo sapiens) (UniProt Q92731); experiment: ATG_hERb_XSP1: Attagene TRANS-FACTORIAL Multi-Species (XSP1) HepG2 Assay for human Estrogen Receptor (ESR2) (AID 2283788)
# Sequence of Estrogen receptor beta (Homo sapiens) (Q92731 whole entry, looked up, the tested form may be a part): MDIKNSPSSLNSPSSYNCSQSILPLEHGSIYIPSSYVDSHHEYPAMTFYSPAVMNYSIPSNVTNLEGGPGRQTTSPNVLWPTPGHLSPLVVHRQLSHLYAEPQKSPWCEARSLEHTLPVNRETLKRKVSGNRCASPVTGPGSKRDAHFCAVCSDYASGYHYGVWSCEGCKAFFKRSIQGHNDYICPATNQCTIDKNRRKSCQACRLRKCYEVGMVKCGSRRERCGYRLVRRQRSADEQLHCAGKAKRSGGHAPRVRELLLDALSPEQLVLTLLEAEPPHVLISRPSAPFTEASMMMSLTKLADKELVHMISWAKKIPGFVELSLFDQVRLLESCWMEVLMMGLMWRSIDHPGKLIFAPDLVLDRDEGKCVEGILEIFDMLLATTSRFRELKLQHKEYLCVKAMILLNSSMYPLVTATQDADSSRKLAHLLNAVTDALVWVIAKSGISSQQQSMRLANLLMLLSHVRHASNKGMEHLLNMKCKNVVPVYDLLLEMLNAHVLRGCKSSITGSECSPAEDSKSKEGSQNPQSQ
# Procedure, shortened: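 Read-out: reporter mRNA induction by RT-PCR, HpaI digestion and capillary electrophoresis fluorescence, fitted in positive direction relative to DMSO baseline. Human liver HepG2 cells expressing ERβ-Gal4 fusion, dosed 24 h, medium containing 3 nM 6-alpha-fluorotestosterone.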
# [4] = ATG_M_06_XSP1: Attagene TRANS-FACTORIAL Multi-Species (XSP1) HepG2 Assay for M06 Transcription Factor (Internal Marker) (AID 2283790)
# Procedure, shortened: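 Transfected HepG2 multi-reporter system treated 24 h in the presence of 3 nM 6-alpha-fluorotestosterone. The M06 internal marker transcript was quantified by RT-PCR with capillary electrophoresis as a background control, and gain of signal was scored versus DMSO.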
# [5] = ATG_M_61_XSP1: Attagene TRANS-FACTORIAL Multi-Species (XSP1) HepG2 Assay for M61 Transcription Factor (Internal Marker) (AID 2283797)
# Procedure, shortened: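 HepG2 cells transiently transfected with multiplexed GAL4-driven reporter units, dosed 24 h with 3 nM 6-alpha-fluorotestosterone present. Reporter mRNA quantified by RT-PCR, 6-FAM labelling, HpaI digestion and capillary electrophoresis; internal-marker background control, gain of signal versus DMSO.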
# [6] = ACEA_ER_AUC_viability: ACEA Biosciences xCELLigence Real-Time Cell Analysis on Estrogen Receptor Agonism for Viability (AID 2283782);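 further: continuous compound exposure with impedance area under curve over 80 h; hit means loss of impedance signal meaning reduced cell growth or viability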
# Procedure, shortened: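 T-47D human breast cells in phenol red-free RPMI1640 with 10% charcoal-stripped FBS were dosed with an 8-point 1:4 dilution series from 100 uM top final concentration, in duplicate. Impedance-based growth was followed for 80 h; AUC analysed versus DMSO.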
# [7] = ATG_M_19_XSP1: Attagene TRANS-FACTORIAL Multi-Species (XSP1) HepG2 Assay for M19 Transcription Factor (Internal Marker) (AID 2283798)
# Procedure, shortened: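 HepG2 cells transiently transfected with multiplexed GAL4-UAS reporter units, dosed 24 h with 3 nM 6-alpha-fluorotestosterone present for partial AR stimulation. Reporter mRNA measured by RT-PCR with capillary electrophoresis; gain-of-signal fitted relative to DMSO.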
# [8] = ATG_M_32_XSP1: Attagene TRANS-FACTORIAL Multi-Species (XSP1) HepG2 Assay for M32 Transcription Factor (Internal Marker) (AID 2283799)
# Procedure, shortened: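 HepG2 cells transiently transfected with multi-species TRANS reporter units, dosed 24 h with 3 nM 6-alpha-fluorotestosterone present. Internal-marker reporter mRNA quantified by RT-PCR and capillary electrophoresis; positive-direction fit versus DMSO.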
compound,measurement,setting,value
CN(CCOc1ccc(CC2SC(=O)NC2=O)cc1)c1ccccn1 (stereo not given),outcome,[1],inactive
same,AC50,[2],0.0372 µM (active)
same,outcome,[3],inactive
same,outcome,[4],inactive
same,outcome,[5],inactive
CC(=O)Nc1ccccc1O,outcome,[6],inactive
Nc1ccc(S(=O)(=O)O)c(N)c1,outcome,[6],inactive
OC1C(O)C(O)C(O)C(O)C1O (stereo not given),outcome,[6],inactive
O=[N+]([O-])c1cc(C(F)(F)F)ccc1Cl,AC50,[6],49.8 µM (active)
CC(C)CCCCCCCOC(=O)c1ccc(C(=O)OCCCCCCCC(C)C)c(C(=O)OCCCCCCCC(C)C)c1,outcome,[6],inactive
CC1CC(OC(=O)c2ccccc2O)CC(C)(C)C1 (stereo not given),AC50,[6],78.4 µM (active)
C=C(C)C1CCC(C)CC1O (stereo not given),AC50,[6],50 µM (active)
CC1=CCC(O)(C(C)C)CC1 (stereo not given),outcome,[6],inactive
c1ccc(CCCc2ccccn2)cc1,outcome,[6],inactive
O=P(c1ccccc1)(c1ccccc1)c1ccccc1,outcome,[6],inactive
CCCCOCCOCCOCCOCCO,outcome,[6],inactive
Clc1ccc(Cl)c(Cl)c1Cl,outcome,[6],inactive
COc1cccc(OC)c1,outcome,[6],inactive
OCCOCCOCCOCCO,outcome,[6],inactive
CCCCCCCCC,outcome,[6],inactive
Fc1c(F)c(F)c(Br)c(F)c1F,outcome,[6],inactive
Clc1nc(C(Cl)(Cl)Cl)c(Cl)c(Cl)c1Cl,AC50,[6],24.1 µM (active)
CC(CN1c2ccccc2Sc2ccccc21)N(C)C (stereo not given),AC50,[6],17.2 µM (active)
Nc1cc(N)cc(C(=O)O)c1,outcome,[6],inactive
CCn1c2ccccc2c2cc(N)ccc21,outcome,[6],inactive
CC(C)(COC(=O)c1ccccc1)COC(=O)c1ccccc1,AC50,[6],72.8 µM (active)
C=CCOc1nc(OCC=C)nc(OCC=C)n1,outcome,[6],inactive
CCCCCCCCCC=O,outcome,[6],inactive
CCCCC/C=C/C=C/C=O,AC50,[6],81.1 µM (active)
CC(=O)/C=C/C1=C(C)CCCC1(C)C,AC50,[6],9.92 µM (active)
CC(C#N)(CCC(=O)O)N=NC(C)(C#N)CCC(=O)O (stereo not given),outcome,[6],inactive
O=C1CCCCCCCCCCCCCCO1,outcome,[6],inactive
CC(C)(C)NC(N)=O,outcome,[6],inactive
CC(=O)c1c(C)cc(C(C)(C)C)cc1C,AC50,[6],77.7 µM (active)
CCCCCCCCCCN,AC50,[6],45.2 µM (active)
CCCCCCCCCCCCCCCC(=O)O,AC50,[6],84.3 µM (active)
CCCC1CCC(=O)O1 (stereo not given),outcome,[6],inactive
COC(=O)c1ccc(C)cc1,outcome,[6],inactive
CN(C)C(=N)N=C(N)N,outcome,[7],inactive
same,outcome,[8],inactive
